High-throughput results (PubChem)
Shown are actives, neighbours in structure and some others; about 19% of the full set was active somewhere.
TDP1 inh – qHTS Assay for Inhibitors of Tyrosyl-DNA Phosphodiesterase (TDP1); recombinant TDP1, AlphaScreen DNA substrate cleavage; 0.28% of 350,000 active; Potency, µM (highest dose often 130 µM), for inactives: at the highest dose activity change, negative = inhibition, usual class: inhibitors; Tyrosyl-DNA phosphodiesterase 1 (Homo sapiens), Q9NUW8; note: potency is the fitted concentration of half-maximal effect; % is set by controls: 0 for no effect and ±100 for the full control effect; nearly all actives have a fitted effect of over 40% in size
Target sequence (Q9NUW8 whole entry, looked up): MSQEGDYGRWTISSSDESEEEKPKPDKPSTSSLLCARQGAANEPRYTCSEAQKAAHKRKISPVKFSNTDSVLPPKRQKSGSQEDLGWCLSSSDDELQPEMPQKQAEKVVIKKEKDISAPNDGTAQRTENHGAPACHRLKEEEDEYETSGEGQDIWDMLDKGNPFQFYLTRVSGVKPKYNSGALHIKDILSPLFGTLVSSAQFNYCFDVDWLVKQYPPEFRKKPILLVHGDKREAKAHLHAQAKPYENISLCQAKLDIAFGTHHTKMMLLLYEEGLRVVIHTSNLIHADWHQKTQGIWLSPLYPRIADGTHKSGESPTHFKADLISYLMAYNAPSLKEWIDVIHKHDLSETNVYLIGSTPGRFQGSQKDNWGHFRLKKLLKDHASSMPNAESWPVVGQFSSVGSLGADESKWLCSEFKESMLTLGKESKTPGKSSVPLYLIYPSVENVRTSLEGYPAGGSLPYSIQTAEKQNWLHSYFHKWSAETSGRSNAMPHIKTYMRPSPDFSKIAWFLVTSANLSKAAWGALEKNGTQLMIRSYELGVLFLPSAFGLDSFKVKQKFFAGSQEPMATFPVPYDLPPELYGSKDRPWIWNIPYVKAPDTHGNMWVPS
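Tdp1 1 nM final; 15 min RT w/ cpd; substrate 15 nM, 5 min; beads 10 ug/ml, 10 min; AlphaScreen read. Neg ctrl: no enzyme.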
TGFb inhibitor – qHTS for Inhibitors of TGF-b; HepG2 CAGA-GFP TGF-b/SMAD3 reporter, GFP fluorescence, 18 h; TGF-beta stimulated, 500 pg/mL final; Potency, µM (top dose mostly 46.1 µM), for inactives: at the highest dose activity, negative = inhibition, actives largely listed as inhibitors; 1.2% of 410,000 active; note: potency is the fitted concentration of half-maximal effect; % is set by controls: 0 for no effect and ±100 for the full control effect; nearly all actives have a fitted effect of over 65% in size
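HEPG2 CAGA-GFP cells (1000/well, DMEM with 1% FBS) were pre-incubated 2 h at 37 degrees C, given compound by pin tool, then stimulated with TGF-beta at 500 pg/mL final for 18 h before per-cell GFP fluorescence imaging.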
IL1B secr inh – qHTS for Inhibitors of Inflammasome Signaling: IL-1-beta AlphaLISA Primary Screen | activity change, % at 57.5 µM | THP-1 LPS/ATP IL-1B secretion, AlphaLISA, 16 h; hits give low values | AID 743279, 2014 | 4.7% of 360,000 active; in the data active = activity change below about -50%; inconclusive = mostly about -30% to -49%; note: % is set by controls: 0 for no effect and ±100 for the full control effect
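Secreted IL-1B measured by AlphaLISA bead assay after 16 h compound exposure of THP-1 cells; compounds (final up to 57.5 uM) added 1 h before LPS (250 ng/mL) and ATP (1.25 mM) stimulation; lower signal means less secretion.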
HepG2 viability – qHTS for Inhibitors of TGF-b: Cytotox Counterscreen; HepG2 CAGA-GFP viability, ATP luminescence, 18 h; Potency, µM (titrated, usually from 46.1 µM), inactives show top-dose activity change, negative = cytotoxicity, hits mostly cytotoxic; AID 588856, 2011; 0.76% of 410,000 active; note: potency is the fitted concentration of half-maximal effect
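HepG2 CAGA-GFP cells (1000/well, DMEM with 1% FBS) received compound, then TGF-beta at 500 pg/mL final, and were incubated 18 hours at 37 degrees C. Viability was read by CellTiter-Glo luminescence. Media-only wells were set as complete cell-killing and DMSO as no toxicity.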
DT40 TDP1 no CPT – qHTS for Inhibitors of human tyrosyl-DNA phosphodiesterase 1 (TDP1): qHTS in cells in absence of CPT; Potency, µM (top dose mostly 46.2 µM), inactives show at the top dose activity change, negative = growth inhibition, most hits filed as inhibitors; 15% of 420,000 active; DT40 Tdp1-/- hTDP1 cells, no CPT, ATP luminescence, 48 h; note: potency is the fitted concentration of half-maximal effect; % is set by controls: 0 for no effect and ±100 for the full control effect; nearly all actives have a fitted effect of over 55% in size
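Cells were dispensed at 400 per well, compounds added by pin tool, plates incubated ≥48 hr at 37 °C, then CellTiter-Glo added for 30 min at room temperature before luminescence reading. Line: DT40 Tdp1-/- complemented with hTDP1; camptothecin omitted.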
DT40 TDP1 CPT – qHTS for Inhibitors of human tyrosyl-DNA phosphodiesterase 1 (TDP1): qHTS in cells in presence of CPT; chicken DT40 Tdp1-/-;hTDP1 cells + 20 nM CPT, ATP luminescence, 48 h; Potency, µM (titrated, usually from 46.2 µM), for inactives: top-dose activity change, negative = growth inhibition, usual class: inhibitors; 12% of 420,000 active; note: potency is the fitted concentration of half-maximal effect; % is set by controls: 0 for no effect and ±100 for the full control effect; nearly all actives have a fitted effect of over 55% in size
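Chicken DT40 Tdp1-/- cells complemented with human TDP1, 400 cells/well, exposed to compounds plus 20 nM camptothecin for at least 48 h at 37 C; viability read as ATP content by CellTiter-Glo luminescence.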
Numbers without * were called inactive; ? = inconclusive; . = no result shown; [ ] = remark or other dose. Unless noted, calls come from the whole dose curve; as a rule, active = well fitted curve in the direction sought with a large enough effect; inconclusive = small, poorly fitted or top-dose-only effect, or another doubt; inactive = no such curve, though single readings can be large; an effect the other way counts as inactive or inconclusive.

SMILES	TDP1 inh	TGFb inhibitor	IL1B secr inh	HepG2 viability	DT40 TDP1 no CPT	DT40 TDP1 CPT
Cc1ccc(S(=O)(=O)N2CCC(=O)N(C(COCc3ccc(C(F)(F)F)cc3)Cc3ccccc3)CC2)cc1 (centres undefined)	3.9%	-3.3%	-16.6	-37.2%	18.4µM*	9.2µM*
COc1ccccc1/C=C/c1cncc(/C=C/c2ccccc2OC)c1	.	-13.8%	.	-33.2%	12.6µM*	?
O/N=C(/C[n+]1csc2ccccc21)c1ccccc1	.	-11.4%	.	-26.5%	1.12µM*	1.12µM*
COc1cccc(C(=O)/C=C/Nc2ccc(S(=O)(=O)Nc3ccc(C(C)=O)cc3)cc2)c1	0.0%	-17.7%	0.0	3.1%	16.4µM*	?
CCc1ccc(Cc2cnc(NC(=O)c3ccc4c(c3)CC(c3ccccc3)OC4=O)s2)cc1 (centres undefined)	4.9%	-2.5%	.	-1.4%	18.4µM*	?
COC(=O)c1cn(C(=O)OC)c2ccccc12	-3.1%	-2.7%	15.4	1.7%	-4.5%	-12.4%
CCN(CC(=O)Nc1c(F)cccc1F)C(=O)/C=C/c1cn(Cc2ccccc2)nc1-c1cccnc1	4.2%	-13.4%	-17.0	-2.2%	-10.7%	?
COc1ccccc1CNC(=O)CSc1ncc2c(n1)-c1ccc(Cl)cc1N(Cc1ccccc1)S2(=O)=O	5.3%	-1.3%	.	-1.0%	?	?
CCn1cc(/C=C/C(=O)Nc2ccn(Cc3c(F)c(F)cc(F)c3F)n2)cn1	5.1%	-18.8%	8.0	0.8%	11.6µM*	?
CO[C@@H]1CN(C)C(=O)c2ccc(NC(=O)C3CCCC3)cc2OC[C@@H](C)N(Cc2ccc(F)cc2)C[C@H]1C	.	.	-0.2	.	?	?
CCCC(=O)NC(c1ccco1)c1cc([N+](=O)[O-])c2cccnc2c1O (centres undefined)	7.9%	-24.1%	90.3	-41.3%	-22.5%	-7.0%
COc1cccc(OCC(O)CN2CCN(CCN3C(=O)c4cccc5cccc(c45)C3=O)CC2)c1 (centres undefined)	4.9%	-28.2%	-80.7*	-26.7%	18.4µM*	?
CCOC(=O)N/N=C/C(Cl)=C/c1ccccc1	3.6%	4.7%	-52.6*	-9.1%	?	-25.6%
CSCC[C@H](NC(=O)OC(C)(C)C)C(=O)N/N=C/c1cccc2nccnc12	4.1%	15.3%	24.2	-25.7%	?	?
CCCS(=O)(=O)c1c(S(=O)(=O)CCC)c2cc(C(C)(C)C)ccn2c1C(=O)c1ccc(OC)c(OC)c1	.	0.1%	.	-13.7%	?	?
c1ccc(-c2nc(NCC3CC3)nc3ccsc23)cc1	.	-4.5%	23.4	-17.5%	?	16.4µM*
O=C(CSc1nccn1-c1ccc(Cl)cc1)Nc1cccc2ccccc12	9.9%	-15.7%	.	2.0%	-13.6%	?
CC(Oc1ccc(Cl)cc1)C(=O)NCCN1C(=O)S/C(=C\c2cccnc2)C1=O (centres undefined)	-2.7%	0.0%	-78.0*	-38.8%	18.4µM*	20.6µM*
CCN1/C(=C2/SC(=S)N(NC(C)=O)C2=O)Sc2ccc(Cl)cc21	.	2.8%	-13.1	-5.3%	18.4µM*	?
COc1cccc(NC(=O)CSc2nc(-c3ccccc3)nc3c2Cc2cc(Cl)ccc2O3)c1	3.8%	1.8%	.	1.8%	3.5%	10.1%
CCCCC/C=C\C/C=C\C/C=C\C=C\[C@@H](O)CCCC(=O)O	6.1%	.	.	.	-12.4%[0.628 µM]	5.4%[0.628 µM]
